Assay [1] in a line: Quantitative High-Throughput drug screen in 47 multiple myeloma cell lines against the NCATS MIPE library collection: FR4_PLB cell viability assay (AID 1918924; also: nearly all actives have a fitted effect of over 35% in size). The method in brief:
(§1)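 Luminescent ATP measurement with CellTiter-Glo gives viability, scaled between DMSO-only wells (100%) and media-only wells (0%). Cells, 500 per well, faced library compounds for 48 hours at 37C.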

The nature of assay [2]: Quantitative High-Throughput drug screen in 47 multiple myeloma cell lines against the NCATS MIPE library collection: Delta47_JCRB cell viability assay (AID 1918925; also: nearly all actives have a fitted effect of over 45% in size). The method in brief:
(§2)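 Viability readout: CellTiter-Glo luminescence following 5 min room-temperature incubation with reagent. Prior exposure: 48 h, 37C, humidified 5% CO2, 500 cells per well.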

Assay [3] can be described thus: Quantitative High-Throughput drug screen in 47 multiple myeloma cell lines against the NCATS MIPE library collection: EJM_DSMZ cell viability assay (AID 1918926; also: nearly all actives have a fitted effect of over 30% in size). In a few lines: as §2
A short description of assay [4]: Quantitative High-Throughput drug screen in 47 multiple myeloma cell lines against the NCATS MIPE library collection: AMO1_DSMZ cell viability assay (AID 1918927; also: nearly all actives have a fitted effect of over 30% in size). The method in brief: as §2
Assay [5] in a line: Quantitative High-Throughput drug screen in 47 multiple myeloma cell lines against the NCATS MIPE library collection: ARD_JJKsccE7 cell viability assay (AID 1918929). The method in brief:
as §2

Assay [6] in a line: Quantitative High-Throughput drug screen in 47 multiple myeloma cell lines against the NCATS MIPE library collection: ARP1_JJKsccF8 cell viability assay (AID 1918928; also: nearly all actives have a fitted effect of over 40% in size). The method in brief:
(§3)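 Myeloma cells, 500 per well, were exposed to MIPE 4.0 drugs by pin transfer for 48 h at 37 °C, 5% CO2. Viability was read as ATP luminescence with CellTiter-Glo, normalised to DMSO-only (100%) and medium-only (0%) wells.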

Assay [7] is described as follows: Quantitative High-Throughput drug screen in 47 multiple myeloma cell lines against the NCATS MIPE library collection: KMM1_JCRB cell viability assay (AID 1918960). Also: nearly all actives have a fitted effect of over 30% in size. In a few lines:
as §3

A short description of assay [8]: Quantitative High-Throughput drug screen in 47 multiple myeloma cell lines against the NCATS MIPE library collection: Karpas620_DSMZ cell viability assay (AID 1918959). Also: nearly all actives have a fitted effect of over 30% in size. The method in brief:
as §1

Results filed as inconclusive are left out. The source made the active and inactive calls. Calls follow the shape of the dose curve; as a rule, active = well fitted cell-killing curve with a large enough effect; inconclusive = small, poorly fitted or top-dose-only effect, or effect the other way; inactive = no such curve, though single readings can be large or run the other way.
Potency is read from the fitted curve at half-maximal effect.

Consider `COc1ncnc(NS(=O)(=O)c2ccc(N)cc2)c1OC`, for which the Potency result in assay [1], in assay [2], in assay [3], in assay [4] and in assay [5] was “inactive” throughout.
Turning to `COc1ccccc1OCC(O)COC(N)=O` (stereo not drawn), the Potency entry in assay [1], in assay [2], in assay [3], in assay [4], in assay [6] and in assay [5] was “inactive” each time. Besides, the Potency result in assay [7] is “inactive”.
For the compound `Cc1cccc(N(C)C(=S)Oc2ccc3ccccc3c2)c1`, the Potency entry in assay [1], in assay [2], in assay [3], in assay [6] and in assay [8] was “inactive” each time. Besides, in assay [5], the Potency was 20.9 µM (active).
`CC(N)C12CC3CC(CC(C3)C1)C2` (stereo not drawn): the Potency entry in assay [1], in assay [2], in assay [3], in assay [5] and in assay [7] was “inactive” throughout.
As for `N=C(N)c1ccc(OCCCCCOc2ccc(C(=N)N)cc2)cc1`, the Potency in assay [1] is 18.7 µM (active); in assay [2] it was 5.26 µM (active); in assay [3], 14.8 µM (active); in assay [6] it was 16.6 µM (active); in assay [7] it was 5.26 µM (active). Besides, the Potency entry in assay [5] is “inactive”.
As for `CCCc1nc(C)c2c(=O)[nH]c(-c3cc(S(=O)(=O)N4CCN(CC)CC4)ccc3OCC)nn12`, the Potency in assay [1] was 8.33 µM (active); in assay [2], 5.9 µM (active); in assay [3], 9.35 µM (active); in assay [4], 7.43 µM (active); in assay [6] it was 5.26 µM (active); in assay [5], 6.62 µM (active). Besides, the Potency in assay [7] is 3.72 µM (active).
Regarding `COc1cc(NS(=O)(=O)c2ccc(N)cc2)nc(OC)n1`, the Potency result in assay [1], in assay [2], in assay [3], in assay [4], in assay [6] and in assay [5] was “inactive” each time. For the same compound, the Potency entry in assay [8] and in assay [7] was “inactive” in each case.
For the compound `Cc1ccc(S(=O)(=O)N[C@@H](Cc2ccccc2)C(=O)CCl)cc1`, the Potency in assay [1] is 20.9 µM (active); in assay [2], 5.26 µM (active); in assay [3], 16.6 µM (active); in assay [4], 13.2 µM (active); in assay [6], 20.9 µM (active); in assay [5], 16.6 µM (active). In addition, the Potency was 11.8 µM (active) in assay [8] and 13.2 µM (active) in assay [7].
On to `C1CCC(C(CC2CCCCN2)C2CCCCC2)CC1` (stereo not drawn), for which the Potency in assay [1] was 11.8 µM (active); in assay [2], 13.2 µM (active); in assay [3], 26.4 µM (active); in assay [4], 18.7 µM (active); in assay [6], 23.5 µM (active); in assay [5] it was 26.4 µM (active). In assay [7], the Potency is 14.8 µM (active).
Turning to `COc1cc(NCc2ccc3nc(N)nc(N)c3c2C)cc(OC)c1OC`, the Potency in assay [1] was 16.6 µM (active); in assay [2], 18.7 µM (active); in assay [3] it was 8.33 µM (active); in assay [4], 0.935 µM (active); in assay [6], 2.96 µM (active); in assay [5], 1.05 µM (active). Further, the Potency in assay [7] was 1.18 µM (active).
On to `COC(=O)Nc1nc2ccc(C(=O)c3ccccc3)cc2[nH]1`, for which the Potency in assay [1] is 0.296 µM (active); in assay [2] it was 1.66 µM (active); in assay [3] it was 4.69 µM (active); in assay [6], 0.743 µM (active).
For `Cn1c(=O)c2c(ncn2CC(O)CO)n(C)c1=O` (stereo not drawn), the Potency result in assay [1], in assay [2], in assay [3], in assay [4], in assay [6] and in assay [8] was “inactive” throughout. For the same compound, the Potency entry in assay [7] was “inactive”.
As to `Cc1cccc(Nc2ccncc2S(=O)(=O)NC(=O)NC(C)C)c1`, the Potency entry in assay [1], in assay [2], in assay [3], in assay [4], in assay [6] and in assay [8] was “inactive” in each case. The Potency entry in assay [7] was “inactive”.
As to `O=C(O)CSCC(=O)NC1CCSC1=O` (stereo not drawn), the Potency entry in assay [1], in assay [2], in assay [3], in assay [6], in assay [5] and in assay [8] was “inactive” throughout.
Regarding `CN1CCN(c2c(F)cc3c(=O)c(C(=O)O)cn4c3c2OCN4C)CC1`, the Potency result in assay [1], in assay [2], in assay [3], in assay [4], in assay [6] and in assay [5] was “inactive” in each case. Further, the Potency result in assay [7] is “inactive”.
With `CC(C)NCC(O)c1ccc(NS(C)(=O)=O)cc1` (stereo not drawn), the Potency entry in assay [1], in assay [2], in assay [3], in assay [5] and in assay [7] was “inactive” each time.
With `Nc1nc(N)nc(-c2cc(Cl)ccc2Cl)n1`, the Potency entry in assay [1], in assay [2], in assay [3], in assay [6] and in assay [7] was “inactive” in each case.
As to `CCN(C)C(=O)Oc1cccc([C@H](C)N(C)C)c1`, the Potency result in assay [1], in assay [2], in assay [3] and in assay [6] was “inactive” throughout. Also, the Potency in assay [8] was 0.0332 µM (active).
For the compound `OCc1ccc(-c2nn(Cc3ccccc3)c3ccccc23)o1`, the Potency entry in assay [1], in assay [3], in assay [6] and in assay [7] was “inactive” each time. Also, the Potency in assay [2] is 20.9 µM (active).
In the case of `CCc1c2c(nc3ccc(OC(=O)N4CCC(N5CCCCC5)CC4)cc13)-c1cc3c(c(=O)n1C2)COC(=O)[C@]3(O)CC`, the Potency was 0.935 µM (active) in assay [1]; 1.32 µM (active) in assay [2]; 4.69 µM (active) in assay [3]; 1.32 µM (active) in assay [4]; 0.743 µM (active) in assay [6]; 0.0105 µM (active) in assay [5]. For the same compound, the Potency in assay [7] is 0.935 µM (active).
`CCn1cc(C(=O)O)c(=O)c2cc(F)c(N3CCN(C)CC3)cc21`: the Potency result in assay [1], in assay [2], in assay [3] and in assay [8] was “inactive” throughout. In addition, the Potency in assay [5] was 0.0132 µM (active).
In the case of `CC(C)OC(=O)C(C(=O)OC(C)C)=C1SC=CS1`, the Potency result in assay [1], in assay [2], in assay [3], in assay [4], in assay [6] and in assay [8] was “inactive” throughout.
For `CN1CCN(c2c(F)cc3c(=O)c(C(=O)O)cn(CCF)c3c2F)CC1`, the Potency result in assay [1], in assay [2], in assay [3], in assay [4], in assay [6] and in assay [5] was “inactive” each time. The Potency result in assay [7] was “inactive”.
In the case of `O=C(O)c1cccnc1`, the Potency result in assay [1], in assay [2], in assay [3], in assay [4], in assay [5] and in assay [8] was “inactive” throughout. In assay [7], the Potency result was “inactive”.
In the case of `CNCC[C@H](Oc1cccc2ccccc12)c1cccs1`, the Potency in assay [1] is 3.72 µM (active); in assay [2], 2.35 µM (active); in assay [3] it was 0.935 µM (active); in assay [4] it was 26.4 µM (active); in assay [6], 18.7 µM (active); in assay [5] it was 23.5 µM (active). Moreover, in assay [7], the Potency is 26.4 µM (active).
For the compound `O=C(O)c1cc(=O)[nH]c(=O)[nH]1`, the Potency result in assay [1], in assay [2], in assay [3], in assay [4], in assay [5] and in assay [7] was “inactive” throughout.
Consider `Cc1ccnc2c1NC(=O)c1cccnc1N2C1CC1`, for which the Potency result in assay [1], in assay [3], in assay [6] and in assay [8] was “inactive” throughout. In addition, in assay [2], the Potency is 20.9 µM (active).
As to `COc1cccc(N(C)C(=S)Oc2ccc3c(c2)CCCC3)n1`, the Potency result in assay [1], in assay [2] and in assay [3] was “inactive” throughout. Moreover, in assay [5], the Potency was 23.5 µM (active).
For the compound `COC(=O)Nc1nc2ccc(Sc3ccccc3)cc2[nH]1`, the Potency was 0.935 µM (active) in assay [1]; 1.05 µM (active) in assay [2]; 16.6 µM (active) in assay [3]; 0.833 µM (active) in assay [4]; 1.18 µM (active) in assay [6]; 1.32 µM (active) in assay [5]. In addition, the Potency in assay [7] is 1.18 µM (active).
As to `CC(C)(C)C(=O)OCOP(=O)(COCCn1cnc2c(N)ncnc21)OCOC(=O)C(C)(C)C`, the Potency in assay [1] is 6.62 µM (active); in assay [2], 0.0833 µM (active); in assay [3] it was 0.935 µM (active); in assay [4], 0.105 µM (active); in assay [6], 0.833 µM (active); in assay [5] it was 5.9 µM (active). Further, in assay [7], the Potency was 11.8 µM (active).
`CN(CCOc1ccc(CC2SC(=O)NC2=O)cc1)c1ccccn1` (stereo not drawn): the Potency entry in assay [1], in assay [2], in assay [4] and in assay [7] was “inactive” in each case.
Take `CC1=C(C(=O)O)N2C(=O)[C@@H](NC(=O)C(N)c3ccccc3)[C@H]2SC1` (stereo partly drawn): the Potency entry in assay [1], in assay [3], in assay [4], in assay [6], in assay [5] and in assay [8] was “inactive” throughout. Also, in assay [7], the Potency result is “inactive”.
Regarding `CN1CCCC(n2nc(Cc3ccc(Cl)cc3)c3ccccc3c2=O)CC1` (stereo not drawn), the Potency is 23.5 µM (active) in assay [1], 1.05 µM (active) in assay [3] and 6.62 µM (active) in assay [6].
As to `NNC(=O)c1ccncc1`, the Potency entry in assay [1], in assay [2], in assay [4], in assay [6], in assay [5] and in assay [7] was “inactive” each time.
For the compound `CC(=O)CC(c1ccccc1)c1c(O)c2ccccc2oc1=O` (stereo not drawn), the Potency result in assay [1], in assay [3], in assay [6], in assay [5] and in assay [7] was “inactive” in each case.
Take `COc1cnc(NS(=O)(=O)c2ccc(N)cc2)nc1`: the Potency entry in assay [1], in assay [3] and in assay [6] was “inactive” in each case.

These data come from PubChem BioAssay (NCATS).
